Laboratory results published in PubChem BioAssay (NCATS).
Results filed as inconclusive are left out. Entries that show only a call come without a potency. Activity calls are given as the source filed them. Unless noted, calls come from the whole dose curve; as a rule, active = well fitted activation curve with a large enough effect; inconclusive = small, poorly fitted or top-dose-only effect; inactive = flat fitted curve, though single readings scatter.

target: Cellular tumor antigen p53 (Homo sapiens) (UniProt P04637); experiment: Primary qHTS for small molecule compounds that upregulate eGFP-tagged delta133p53alpha (in C-terminal) cells. (AID 2060324); details: NCI-H358 delta133p53alpha-eGFP (C-terminal tag), GFP fluorescence imaging, 24 h; series mostly up to 57.5 µM
Sequence (P04637 whole entry, looked up): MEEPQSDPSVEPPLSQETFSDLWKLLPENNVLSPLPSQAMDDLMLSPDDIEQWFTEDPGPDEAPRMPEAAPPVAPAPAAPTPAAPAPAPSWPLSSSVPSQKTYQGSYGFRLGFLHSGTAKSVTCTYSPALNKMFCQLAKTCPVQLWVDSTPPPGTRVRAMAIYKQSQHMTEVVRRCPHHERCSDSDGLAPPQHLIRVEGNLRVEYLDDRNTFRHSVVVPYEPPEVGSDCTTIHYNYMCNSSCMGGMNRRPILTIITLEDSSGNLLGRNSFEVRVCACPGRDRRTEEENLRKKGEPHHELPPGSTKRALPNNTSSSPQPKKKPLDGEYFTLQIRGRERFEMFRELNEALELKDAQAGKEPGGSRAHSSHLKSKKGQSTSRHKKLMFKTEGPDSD
Procedure, shortened: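 Readout: filtered GFP peak intensity of gated cells (laser scanning cytometer), normalized plate-wise to intraplate controls, DMSO wells = 0% activity. Cells: NCI-H358 D133p53a-eGFP, dox 100 ng/ml 24 h beforehand, then compound 24 h, 37 °C.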
Potency is the fitted concentration of half-maximal effect.

Row | SMILES | Potency
1 | CCN(CC)CCNC(=O)c1ccc(NS(C)(=O)=O)cc1 | inactive
2 | CCCN(CCc1ccccc1)C1CCc2c(O)cccc2C1 (configuration not stated) | inactive
3 | CC(C)COC(=O)OCN1C(=O)CN(CCN2CC(=O)N(COC(=O)OCC(C)C)C(=O)C2)CC1=O | inactive
4 | O=[N+]([O-])c1ccc2c(c1)S(=O)(=O)C=C2 | 30.1 µM (active)
5 | Cc1ccc(O)c(N=Nc2ccccc2)n1 | inactive
6 | CN=c1nc(-c2ccccc2)n(-c2ccccc2)s1 | inactive
7 | S=C(S)N1CCCC1 | 15.1 µM (active)

target: Aldehyde dehydrogenase, mitochondrial (Homo sapiens) (UniProt P05091); experiment: qHTS for Inhibitors of the Aldehyde Dehydrogenase Family (ALDH2) Validation screens (AID 2061302; active = well fitted inhibition curve with a large enough effect; title and protocol of this record describe different tests); details: ALDH inhibition qHTS; series mostly up to 42.6 µM

Row | SMILES | Potency
8 | CCN(CC)CCNC(=O)c1ccc(NS(C)(=O)=O)cc1 | inactive
9 | CCCN(CCc1ccccc1)C1CCc2c(O)cccc2C1 (configuration not stated) | inactive
10 | CC(C)COC(=O)OCN1C(=O)CN(CCN2CC(=O)N(COC(=O)OCC(C)C)C(=O)C2)CC1=O | inactive
11 | Cc1ccc(O)c(N=Nc2ccccc2)n1 | inactive
12 | S=C(S)N1CCCC1 | 3.16 µM (active)
